Assay outcomes: PubChem, several laboratories
NR3A LBD binder: binders of NR3A ligand-binding domain, primary screen, biophysical, differential scanning fluorimetry, uHTS; Glutamate receptor ionotropic, NMDA 3A (GRIN3A) ligand-binding domain; NR3A LBD differential scanning fluorimetry, Tm shift; 0% = protein alone, 100% = glycine-bound protein; Tm shift relative to glycine control, % at 25 µM; hit rate 2.5% among 340,000;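 active = melting temperature shift of at least 10% of the positive control shift, at one fixed dose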
Rpn11 block: Rpn11 (PSMD14) deubiquitinase inhibitors, primary screen, biochemical, fluorescence polarization, uHTS | human 26S proteasome, Ub4-pepOG fluorescence polarization; 20S core pre-blocked with epoxomicin | 26S proteasome non-ATPase regulatory subunit 14 (Homo sapiens), O00487 | inhibition, % at 20 µM | hit rate 0.59% among 360,000;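 active = inhibition at 20 µM, scaled to each plate's controls, above about 33%, limit read from the data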
dFosB activator: activators of delta FosB homodimer, primary screen, biochemical, fluorescence polarization, TAMRA-CDK5 oligo, single point. Protein FosB (Mus musculus), P13346. purified delta FosB; percent of positive-control signal above neutral wells. activation, % at 25 µM. hit rate 0.99% among 340,000;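 active = mean activation above about 17%, with every replicate also reaching it, limit read from the data, passing the limit was not always enough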
ZTA counter: ZTA (EBV) inhibition in EBNA-1 counter-screen; hit rate 0.15% among 320,000; ZTA-DNA binding, fluorescence polarization; inhibition, % at 11 µM; in the data active = inhibition above about 33%
Target sequence (P03206 whole entry, looked up): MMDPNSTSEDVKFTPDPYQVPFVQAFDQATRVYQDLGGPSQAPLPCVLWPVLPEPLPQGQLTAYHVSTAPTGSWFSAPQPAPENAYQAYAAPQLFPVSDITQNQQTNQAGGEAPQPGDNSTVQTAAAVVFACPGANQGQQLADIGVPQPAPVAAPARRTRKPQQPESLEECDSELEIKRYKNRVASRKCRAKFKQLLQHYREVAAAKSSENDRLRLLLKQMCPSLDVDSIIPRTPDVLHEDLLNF
EBNA-1 inhibitor: EBNA-1 DNA-binding inhibitors, primary screen, biochemical, fluorescence polarization | inhibition, % at 14.8 µM | hit rate 0.34% among 300,000 | AID 1950, 2009; in the data active = inhibition above about 28%
TPT1 inh: Candida albicans TPT1 enzyme inhibitors, primary screen, biochemical, fluorescence polarization. recombinant caTPT1, FP RNA substrate dephosphorylation. inhibition, % at 5 µM. hit rate 0.81% among 300,000. AID 1962, 2009;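 active = inhibition above the mean of all tested compounds plus 3 SD, set per screening campaign, cut at about 24% in these data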
A number is an active result; n = inactive; u = inconclusive; x = not tested or not shown. This is a sample that favours compounds with a hit; in the whole collection about 4.5% have one here.

SMILES	NR3A LBD binder	Rpn11 block	dFosB activator	ZTA counter	EBNA-1 inhibitor	TPT1 inh
O=[N+]([O-])c1ccc2nc(-c3ccc(Cl)cc3)n(OCc3ccccc3)c2c1	18	n	n	n	n	n
Cc1ccc(S(=O)(=O)Oc2ccc(/C=C3/C(=N)N4C(=NC3=O)SN=C4S(C)(=O)=O)cc2)cc1	n	n	n	n	n	n
CC(=O)c1sc(NC(=O)c2cc(=O)c3ccccc3o2)nc1C	n	n	n	n	n	n
C(=Nc1ccc(N2CCOCC2)cc1)c1c[nH]c2ccccc12	n	n	n	n	n	n
NS(=O)(=O)c1ccc(NC(=O)COC(=O)c2cn(-c3ccccc3)nc2-c2ccc(F)cc2)cc1	16	n	u	n	n	n
CN1CCc2c(sc(NC(=O)CS(=O)(=O)c3ccccc3)c2C(N)=O)C1	18	n	n	n	n	n
NS(=O)(=O)c1cccc(NC(=O)COC(=O)CNC(=O)c2ccc(-c3ccccc3)cc2)c1	n	n	n	n	x	x
CCN(Cc1nc2ccccc2c(=O)[nH]1)C(=O)COc1ccccc1Cc1ccccc1	11	n	n	x	x	x
COc1ccc(NC(=O)c2cccc(OC(F)F)c2)cc1Cl	31	n	n	n	n	n
COc1ccc(NC(=O)c2cccc(Oc3ccccc3)c2)cn1	n	n	n	n	n	n
O=C(Nc1ccc(NC(=O)c2cccs2)cc1)c1ccco1	20.2	n	n	n	n	n
COc1cc2[nH]c(=S)n(Cc3cccs3)c(=O)c2cc1OC	n	n	19	n	n	n
O=C(Nc1ccc(Cl)cc1)C1=Cc2ccccc2OC1	19.9	n	n	n	n	n
O=C(NCC1CC1)c1ccc(Nc2nc3ccc(Br)cc3[nH]2)cc1	27.9	n	n	n	n	n
O=C(Nc1ccc(S(=O)(=O)Nc2cnc3ccccc3n2)cc1)c1ccccc1Br	n	n	n	n	n	n
Cc1[nH]c2ccccc2c1/C=N/NC(=O)c1ccc(N)cc1	11	n	n	n	n	n
COc1cc(OC)cc(C(=O)c2c(C)c(C#N)c3ccccn23)c1	n	n	n	x	x	x
Cc1cc(NC(=O)CSc2nc3cc(Cl)ccc3s2)no1	n	n	n	n	n	n
COc1ccc(C(=O)Nc2cccc([N+](=O)[O-])c2)cc1Br	22	n	n	n	n	n
CC(=O)N(C)c1ccc(NC(=O)C(Sc2ccccc2)c2ccccc2)cc1 (stereo not given)	n	n	n	n	n	n
CC1CCN(Cc2c(C(=O)N/N=C/c3ccccc3O)nnn2-c2nonc2N)CC1	n	n	21	n	n	n
COc1ccc(C(N)=S)cc1	29	n	n	n	n	n
CCn1c2ccccc2c2cc(NC(=O)COC(=O)c3cc(S(N)(=O)=O)c(Cl)cc3Cl)ccc21	14	n	n	n	n	n
CC(Nc1cccc2ccccc12)C(=O)N/N=C/c1ccc([N+](=O)[O-])cc1 (stereo not given)	22	n	n	n	n	n
CCOc1ccc(NC(=O)COC(=O)c2ccc3ncsc3c2)cc1OCC	n	n	n	x	x	x
Cc1cc(/C=N/NC(=O)CC#N)c(C)n1-c1ccc([N+](=O)[O-])cc1	n	n	n	n	n	n
COC(=O)c1cccc(NC(=O)c2ccc(OC)c(Cl)c2)c1	n	n	n	n	n	n
N=C1C2=C3Sc4ccccc4N3CCCC2=NN1c1cccc(S(=O)(=O)O)c1	n	n	n	n	n	n
CCc1ccc2nc(N(CCN(C)C)C(=O)c3ccc4ccccc4c3)sc2c1	n	n	22	n	n	n
O=C(CN1C(=O)C(=O)N(CCC2=CCCCC2)C1=O)c1c[nH]c2ccccc12	30	n	n	x	x	x
